The source made the active and inactive calls.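 Rule for the calls: active = compound whose remaining NAD level is above about 45 nM (limit read from the data); inactive = the rest.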
biological target: NAD(+) hydrolase SARM1 (Homo sapiens) (UniProt Q6SZW1); experiment: blocking NAD cleavage by SARM1 SAM-TIR – cell lysate, NAD-Glo luminescence (AID 1508614); conditions: SAM-TIR HEK293T lysate NADase, at 1 µM, hits give high values;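 note: higher remaining NAD means stronger inhibition of SARM1 NADase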
Sequence (Q6SZW1 whole entry, looked up): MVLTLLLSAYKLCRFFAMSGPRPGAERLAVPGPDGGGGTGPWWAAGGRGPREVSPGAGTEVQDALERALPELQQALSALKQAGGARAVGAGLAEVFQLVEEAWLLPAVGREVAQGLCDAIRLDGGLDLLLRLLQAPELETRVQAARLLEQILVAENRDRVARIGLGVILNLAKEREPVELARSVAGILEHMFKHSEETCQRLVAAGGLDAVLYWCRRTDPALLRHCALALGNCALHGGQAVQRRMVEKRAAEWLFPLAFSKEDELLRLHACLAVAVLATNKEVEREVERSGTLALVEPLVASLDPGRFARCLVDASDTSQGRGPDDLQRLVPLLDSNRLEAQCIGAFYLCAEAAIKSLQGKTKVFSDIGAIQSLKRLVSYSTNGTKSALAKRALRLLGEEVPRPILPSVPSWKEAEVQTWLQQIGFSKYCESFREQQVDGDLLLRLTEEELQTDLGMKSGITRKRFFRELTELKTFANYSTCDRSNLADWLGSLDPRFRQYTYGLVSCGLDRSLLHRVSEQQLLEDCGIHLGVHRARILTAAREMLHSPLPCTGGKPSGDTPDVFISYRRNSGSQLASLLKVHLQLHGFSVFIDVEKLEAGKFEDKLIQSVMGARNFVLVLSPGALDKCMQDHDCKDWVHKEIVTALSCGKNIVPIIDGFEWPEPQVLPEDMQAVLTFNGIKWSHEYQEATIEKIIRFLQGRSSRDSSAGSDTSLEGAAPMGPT

Remaining NAD, inactive:
Cn1nnnc1SCC1=C(C(=O)O)N2C(=O)[C@@H](NC(=O)[C@H](OC=O)c3ccccc3)[C@H]2SC1 10 nM
CN[C@@H]1[C@@H](O)[C@@H](O[C@@H]2[C@@H](O)[C@H](O[C@H]3OC(CN)=CC[C@H]3N)[C@@H](N)C[C@H]2N)OC[C@]1(C)O 10 nM
CO[C@H]1C[C@@H]2CC[C@@H](C)[C@@](O)(O2)C(=O)C(=O)N2CCCC[C@H]2C(=O)O[C@H]([C@H](C)C[C@@H]2CC[C@@H](O)[C@H](OC)C2)CC(=O)[C@H](C)/C=C(\C)[C@@H](O)[C@@H](OC)C(=O)[C@H](C)C[C@H](C)\C=C/C=C/C=C/1C 10 nM
C[C@H]1C[C@@H]2[C@H]([C@@H](O)C[C@@]3(C)[C@H]2CC[C@]3(O)C(=O)COC(=O)CCC(=O)O)[C@@]2(C)C=CC(=O)C=C12 10 nM
CC[C@H]1OC(=O)C[C@@H](O)[C@H](C)[C@@H](O[C@@H]2O[C@H](C)[C@@H](O)[C@H](N(C)C)[C@H]2O)[C@@H](CCN2C[C@H](C)C[C@H](C)C2)C[C@@H](C)C(=O)/C=C/C(C)=C/[C@@H]1CO[C@@H]1O[C@H](C)[C@@H](O)[C@@H](OC)[C@H]1OC 10 nM
CCN[C@@H]1C[C@H](N)[C@@H](O[C@H]2OC(CN)=CC[C@H]2N)[C@H](O)[C@H]1O[C@H]1OC[C@](C)(O)[C@H](NC)[C@H]1O 10 nM
CN[C@@H]1[C@H](O[C@H]2[C@H](O[C@H]3[C@H](O)[C@@H](O)[C@H](N=C(N)N)[C@@H](O)[C@@H]3N=C(N)N)O[C@@H](C)[C@]2(O)C=O)O[C@@H](CO)[C@H](O)[C@H]1O 10 nM

— PubChem BioAssay
